Among the data in PubChem BioAssay (EPA / NIEHS) are outcome and AC50 values, retold here.

The structures appear in SMILES notation. Active and inactive are the calls of the source. How the source made its calls: active means hit-call score of the fitted dose curve at least 0.9, where 1 is the maximum; inactive means score below 0.9.

Conditions in all cases: mRNA level, 48 h; actives raise or lower the signal
Read-out in one experiment: CYP4A11 (gene 1579)
Put plainly: LTEA_HepaRG_CYP4A11: Life Technologies and Expression Analysis (LTEA) Assay for CYP4A11 using HepaRG (AID 2283486). In outline:
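CYP4A11 transcript levels were quantified by TaqMan qRT-PCR after HepaRG human liver cells were treated for 48 hours with test chemicals (top 100 uM, half-log dilutions, 0.5% DMSO). Gain or loss of signal was fitted relative to DMSO.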

Read-out in experiment [1]: Cytochrome P450 3A4 (Homo sapiens) (UniProt P08684)
Put plainly: LTEA_HepaRG_CYP3A4: Life Technologies and Expression Analysis (LTEA) Assay for CYP3A4 using HepaRG (AID 2283487). The essentials:
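Differentiated HepaRG cells in serum-free induction medium exposed in duplicate for 48 h to 8 half-log concentrations up to 100 uM in 0.5% DMSO. CYP3A4 mRNA measured by qRT-PCR normalized to ACTB, GAPDH and POLR2A; bidirectional fit versus DMSO.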

Read-out in experiment [2]: DNA damage-inducible transcript 3 (DDIT3), DDIT3 (gene 1649)
Put plainly: LTEA_HepaRG_DDIT3: Life Technologies and Expression Analysis (LTEA) Assay for DNA damage-inducible transcript 3 (DDIT3) using HepaRG (AID 2283488). The essentials:
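HepaRG cells, 48 h after plating, exposed 48 h in serum-free induction medium to 8 half-log concentrations up to 100 uM in 0.5% DMSO, in duplicate. DDIT3 mRNA measured by TaqMan qRT-PCR, normalized to ACTB, GAPDH and POLR2A. Fitted bidirectionally against DMSO.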

Read-out in experiment [3]: Pro-epidermal growth factor (Homo sapiens) (UniProt P01133)
Put plainly: LTEA_HepaRG_EGF: Life Technologies and Expression Analysis (LTEA) Assay for Epidermal growth factor (EGF) using HepaRG (AID 2283489). The essentials: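 qRT-PCR readout of EGF transcript after 48 h chemical exposure of HepaRG cells; eight concentrations from 100 uM down in half-log steps, duplicate wells, 0.5% DMSO vehicle. Bidirectional curve fitting against DMSO baseline.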

Read-out in experiment [4]: Early growth response protein 1 (EGR1) transcription factor, EGR1 (gene 1958)
Put plainly: LTEA_HepaRG_EGR1: Life Technologies and Expression Analysis (LTEA) Assay for Early growth response protein 1 (EGR1) transcription factor using HepaRG (AID 2283490). In outline:
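Read-out is EGR1 mRNA level by qRT-PCR, normalized to three housekeeping genes and analysed for gain or loss of signal against 0.5% DMSO. Source cells: human HepaRG, treated 48 h at up to 100 uM in half-log dilutions.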

Read-out in experiment [5]: Ezrin (EZR), EZR (gene 7430)
Put plainly: LTEA_HepaRG_EZR: Life Technologies and Expression Analysis (LTEA) Assay for Ezrin (EZR) using HepaRG (AID 2283491). The essentials:
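Differentiated human HepaRG cells, 48 h after plating, were exposed in serum-free induction medium for 48 hours to eight half-log concentrations up to 100 uM in 0.5% DMSO. EZR mRNA was measured by TaqMan qRT-PCR, normalized to ACTB, GAPDH and POLR2A, and fitted bidirectionally against DMSO.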

Read-out in experiment [6]: Cytochrome P450 3A7 (Homo sapiens) (UniProt P24462)
Put plainly: LTEA_HepaRG_CYP3A7: Life Technologies and Expression Analysis (LTEA) Assay for CYP3A7 using HepaRG (AID 2283492). In outline:
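CYP3A7 transcript levels were read by TaqMan qRT-PCR on Fluidigm arrays after 48 h chemical exposure of human HepaRG cells, with housekeeping-gene normalisation. Eight half-log concentrations up to 100 uM in 0.5% DMSO were tested in duplicate.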

Read-out in the next experiment: CYP3A5 (gene 1577)
Put plainly: LTEA_HepaRG_CYP3A5: Life Technologies and Expression Analysis (LTEA) Assay for CYP3A5 using HepaRG (AID 2283493). In outline: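 HepaRG cells, plated 48 h then in serum-free induction medium, dosed in duplicate for 48 h with eight half-log concentrations up to 100 uM in 0.5% DMSO. Gene mRNA by Fluidigm TaqMan qRT-PCR, normalized to ACTB, GAPDH, POLR2A.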

Read-out in experiment [7]: Fatty Acid-Binding Protein 1 (FABP1), FABP1 (gene 2168)
Put plainly: LTEA_HepaRG_FABP1: Life Technologies and Expression Analysis (LTEA) Assay for Fatty Acid-Binding Protein 1 (FABP1) using HepaRG (AID 2283494). In outline:
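HepaRG, 48 h post-plating switched to serum-free induction medium, then dosed 48 h (duplicate, 8 pts, ≤100 uM, 0.5% DMSO). RNA → Fluidigm TaqMan qRT-PCR, FABP1 normed to ACTB/GAPDH/POLR2A. Bidirectional curve fit vs DMSO.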

Read-out in experiment [8]: Cytochrome P450 4A22 (Homo sapiens) (UniProt Q5TCH4)
Put plainly: LTEA_HepaRG_CYP4A22: Life Technologies and Expression Analysis (LTEA) Assay for Cytochrome P450 4A22 (CYP4A22) using HepaRG (AID 2283495). The essentials:
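HepaRG, 48 h post-plating -> serum-free induction medium; dosed 48 h, duplicate, 8 conc. (100 uM top, half-log), 0.5% DMSO. Readout: CYP4A22 mRNA by qRT-PCR, ACTB/GAPDH/POLR2A normalization; gain/loss fit relative to DMSO.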

Chain of Cytochrome P450 3A7 (Homo sapiens) (P24462 whole entry, looked up): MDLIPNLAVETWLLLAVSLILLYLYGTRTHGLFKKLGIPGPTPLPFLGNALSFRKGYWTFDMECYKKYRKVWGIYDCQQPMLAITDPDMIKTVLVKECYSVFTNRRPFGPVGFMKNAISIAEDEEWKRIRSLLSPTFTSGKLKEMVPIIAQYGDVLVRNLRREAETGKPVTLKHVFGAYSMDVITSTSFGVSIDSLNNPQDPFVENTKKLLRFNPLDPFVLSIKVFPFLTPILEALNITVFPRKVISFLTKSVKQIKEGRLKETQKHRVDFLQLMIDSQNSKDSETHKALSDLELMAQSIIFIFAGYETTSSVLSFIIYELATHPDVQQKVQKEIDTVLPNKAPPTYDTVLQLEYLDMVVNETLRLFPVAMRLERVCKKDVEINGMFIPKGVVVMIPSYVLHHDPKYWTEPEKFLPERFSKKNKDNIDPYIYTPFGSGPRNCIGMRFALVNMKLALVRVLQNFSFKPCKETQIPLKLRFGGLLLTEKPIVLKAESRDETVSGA
Chain of Cytochrome P450 3A4 (Homo sapiens) (P08684 whole entry, looked up): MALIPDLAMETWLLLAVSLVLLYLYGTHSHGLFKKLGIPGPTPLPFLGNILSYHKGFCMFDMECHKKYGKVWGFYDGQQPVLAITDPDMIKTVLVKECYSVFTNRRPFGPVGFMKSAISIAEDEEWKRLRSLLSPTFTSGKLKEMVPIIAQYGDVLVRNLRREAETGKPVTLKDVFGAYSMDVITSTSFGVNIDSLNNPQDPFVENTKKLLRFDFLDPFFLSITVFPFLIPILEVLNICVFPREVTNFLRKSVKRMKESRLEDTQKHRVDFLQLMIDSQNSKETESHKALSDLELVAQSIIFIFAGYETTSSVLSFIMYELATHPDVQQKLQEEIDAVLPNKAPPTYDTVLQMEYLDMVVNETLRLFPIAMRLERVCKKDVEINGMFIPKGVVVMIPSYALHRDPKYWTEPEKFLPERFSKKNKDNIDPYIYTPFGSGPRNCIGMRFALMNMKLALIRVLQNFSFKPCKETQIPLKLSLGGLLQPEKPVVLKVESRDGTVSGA

For the molecule `CCCC(=O)OCCC(C)C`, the molecule was called inactive (in the experiment with CYP4A11 (gene 1579); in experiment [1]; in [2]; in [3]; in experiment [4]; in [5]). Also, the outcome (in experiment [6]; with CYP3A5 (gene 1577); in [7]; in experiment [8]) was inactive.
With `Cc1occc1C(=O)Nc1ccc(C(=O)N2CCC(F)(F)/C(=C\C(=O)N3CCC(N4CCCCC4)CC3)c3ccccc32)cc1`, the concentration at half-maximal activity (AC50) – broadly, the concentration giving half of the maximal activity seen – with CYP4A11 (gene 1579) was 49 µM (active); in [2], 42.3 µM (active); in experiment [8], 57.5 µM (active). Further, the molecule was classed as inactive in experiment [1], in experiment [3], in experiment [4], in experiment [5], in experiment [6] and in experiment [7].
Consider `O=C(O)c1ccccc1C(=O)OCc1ccccc1`, for which the AC50 with CYP4A11 (gene 1579) is 26.2 µM (active); in experiment [7], 28.1 µM (active); in experiment [8], 23.4 µM (active). In addition, the result in experiment [1], in [2], in experiment [3], in [4], in experiment [5] and in [6] was inactive.
As to `O=c1[nH]sc2ccccc12`, the result (in the experiment with CYP4A11 (gene 1579); in experiment [1]; in [2]; in experiment [3]; in experiment [4]; in experiment [5]) was inactive. The molecule was classed as inactive in [6], in experiment [7] and in experiment [8].
Regarding `CCCCCCCCCCCC[N+](C)(C)C`, the AC50 with CYP4A11 (gene 1579) is 76.2 µM (active); in experiment [1], 58.6 µM (active); in experiment [2], 78.1 µM (active); in [5], 83.7 µM (active); with CYP3A5 (gene 1577) it was 86.6 µM (active); in experiment [7] it was 93.9 µM (active). Also, the result in experiment [3], in [6] and in experiment [8] was inactive.
Take `NC(=O)c1nc(-c2cccc(-c3cc(F)ccc3OCC(F)(F)C(F)(F)F)c2)n[nH]1`: the AC50 is 12.3 µM (active) with CYP4A11 (gene 1579); 81.1 µM (active) in experiment [1]; 78.1 µM (active) in experiment [2]; 84.4 µM (active) in [4]; 50 µM (active) in experiment [7]; 9.78 µM (active) in experiment [8]. Also, the molecule was called inactive in [3], in [5] and in [6].
For `Oc1ccccc1`, the molecule was classed as inactive (with CYP4A11 (gene 1579); in [1]; in experiment [2]; in [3]; in experiment [5]; in experiment [6]). For the same molecule, the outcome (with CYP3A5 (gene 1577); in experiment [7]; in experiment [8]) was inactive.
As for `O=C(O)c1ccccc1-n1cc(C(=O)O)c(=O)c2cc(Nc3c(F)cc(F)cc3Cl)c(Cl)cc21`, the outcome (in the experiment with CYP4A11 (gene 1579); in [2]; in experiment [3]; in experiment [4]; in experiment [5]; in experiment [7]) was inactive. In addition, the outcome in [8] was inactive. The half-maximal activity concentration (AC50) was 3.09 µM (active) in experiment [1] and 3 µM (active) in experiment [6].
As to `COc1cccc([C@H](O)C2CCN(CCc3ccc(F)cc3)CC2)c1OC`, the result (with CYP4A11 (gene 1579); in experiment [3]; in experiment [4]; in experiment [5]; in experiment [6]; in the experiment with CYP3A5 (gene 1577)) was inactive. Also, the call in experiment [7] and in experiment [8] was inactive. Moreover, the figures for the AC50 in experiment [1] and in experiment [2] were 50 µM (active) and 70.5 µM (active), respectively.
Take `CC1=CC(=O)/C(=C(/C)O)C(=O)O1`: the call (with CYP4A11 (gene 1579); in [1]; in [2]; in experiment [3]; in experiment [4]; in experiment [5]) was inactive. The molecule was called inactive (in experiment [6]; in the experiment with CYP3A5 (gene 1577); in experiment [7]; in experiment [8]).
As to `CCOC(=O)O[C@H](C)OC(=O)c1ccc2c(c1)cc(C(=O)NC1CCN(C(C)C)CC1)n2Cc1cc(-c2ccc(Cl)s2)on1`, the half-maximal activity concentration (AC50) in the experiment with CYP4A11 (gene 1579) was 47.2 µM (active). The molecule was called inactive in [1], in [2], in experiment [3], in experiment [4], in [5] and in [6]. For the same molecule, the call in experiment [7] and in [8] was inactive.
As to `CCCCCCCCOc1ccc(C(=O)c2ccccc2)c(O)c1`, the molecule was classed as inactive (with CYP4A11 (gene 1579); in [1]; in [2]; in [3]; in experiment [4]; in [5]). Further, the call (in experiment [6]; with CYP3A5 (gene 1577); in [7]; in experiment [8]) was inactive.
On to `CCN(CC)C(=O)c1cc(S(=O)(=O)Cc2ccccc2)c(N2CCC(c3ccccc3)CC2)cc1N(CC)CCN(C)C`, for which the half-maximal activity concentration (AC50) in the experiment with CYP4A11 (gene 1579) is 30.5 µM (active); in experiment [1] it was 34.7 µM (active); in [2] it was 22.9 µM (active); in experiment [4], 28.8 µM (active); in [6] it was 1.9 µM (active). Further, the outcome in experiment [3], in experiment [5], in experiment [7] and in experiment [8] was inactive.
Turning to `CCO[Si](CCCNC(N)=O)(OCC)OCC`, the result (with CYP4A11 (gene 1579); in experiment [1]; in experiment [2]; in experiment [3]; in [4]; in [5]) was inactive. Also, the molecule was called inactive (in experiment [6]; in the experiment with CYP3A5 (gene 1577); in [7]; in experiment [8]).
Take `CC[C@@H]1C[C@H](N(Cc2cc(C(F)(F)F)cc(C(F)(F)F)c2)C(C)=O)c2cc(C(F)(F)F)ccc2N1C(=O)OC(C)C`: the AC50 in the experiment with CYP4A11 (gene 1579) is 15.6 µM (active); in experiment [1] it was 0.29 µM (active); in [6] it was 0.435 µM (active); in experiment [7], 4.3 µM (active); in experiment [8], 9.62 µM (active). The molecule was classed as inactive (in [2]; in experiment [3]; in [4]; in experiment [5]; with CYP3A5 (gene 1577)).
On to `CC[C@H](NC(=O)c1cc(F)ccc1NS(=O)(=O)c1cccc2cccnc12)c1ccccc1`, for which the AC50 in the experiment with CYP4A11 (gene 1579) was 22.4 µM (active); in [1] it was 0.957 µM (active); in [2], 47.8 µM (active); in experiment [3], 11.5 µM (active); in experiment [7] it was 32.3 µM (active); in experiment [8], 22.8 µM (active). Also, the result (in experiment [5]; in [6]; with CYP3A5 (gene 1577)) was inactive.
For `CCCOC(=O)c1cc(O)c(O)c(O)c1`, the concentration at half-maximal activity (AC50) in the experiment with CYP4A11 (gene 1579) is 6.67 µM (active); in [1] it was 1.14 µM (active); in experiment [7] it was 30.1 µM (active); in experiment [8], 4.41 µM (active). The result (in [2]; in [3]; in [4]; in [6]; in the experiment with CYP3A5 (gene 1577)) was inactive.
